Potency and affinity values are given separately. Active and inactive are the calls of the source.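 How the source made its calls: active means compounds lowering miR-122 whose fitted half-maximal concentration is at most twice the top tested dose; inconclusive means flat fit with moderate reduction, or poor fit quality; inactive means the rest.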
Test: miR-122 quantity in Huh7 after inhibitor exposure – cell-based, RT-qPCR, dry powder, orthogonal assay for miR-122 inhibitor project, dose response (AID 687041)

| Compound | outcome |
| --- | --- |
| Cc1cc(C)c(S(=O)(=O)NC2CC3CCC2C3)c(C)c1 (stereo not given) | inactive |
| O=C(Nc1ccc(N2CCOCC2)c(S(=O)(=O)Nc2cc(Cl)ccc2Cl)c1)c1cccnc1 | inactive |
| O=S(=O)(c1ccc2c(c1)CCCN2)N1CCC[C@@H]2CCCC[C@H]21 | inactive |
| CCOc1ccccc1N1CCN(C(=O)c2cccc(-c3ccc(O)cc3)c2)CC1 | inactive |
| COc1ccc(C(C)(C)C)cc1S(=O)(=O)NCC1CCCO1 (stereo not given) | inactive |
| Cc1ccc(C(C)C)cc1S(=O)(=O)Nc1cccnc1 | inactive |
| COc1ccc(C)cc1NS(=O)(=O)c1ccc2c(c1)N(C)CCO2 | inactive |
| Cc1cc(S(=O)(=O)NC2CCCCC2)c(C)s1 | inactive |
| CCCCNS(=O)(=O)c1ccc2nc(-c3cccnc3)cc(C(=O)NC(C)CC)c2c1 (stereo not given) | inactive |
| Cc1cc(C)c(C)c(S(=O)(=O)NC2CCCCC2)c1C | inactive |
| COc1cc(C)c(C(C)C)cc1S(=O)(=O)n1cnc(C)c1 | inactive |
| COc1cccc(N2CCN(C(=O)c3oc4ccccc4c3NC(=O)CCc3cc(OC)no3)CC2)c1 | inactive |
| Cc1ccc(NS(=O)(=O)c2cc(C(=O)NCc3ccccn3)ccc2Cl)cc1C | inactive |
| Cc1cccc(NS(=O)(=O)c2cc3c(cc2C)NC(=O)CO3)c1 | inactive |
| Cc1cc(Cl)c(Cl)cc1S(=O)(=O)NCCCn1ccnc1 | inactive |
| CCOc1cc(C)c(S(=O)(=O)NC2CCCCC2)cc1C | inactive |
| O=C(Nc1ccc2ccccc2c1)c1ccc(Cl)cc1Cl | inactive |
| COC(=O)c1cc(S(=O)(=O)Nc2cc(OC)cc(OC)c2)cn1C | inactive |
| Nc1c(S(=O)(=O)c2cccs2)c2nc3ccccc3nc2n1Cc1ccccc1 | inactive |
| Cc1ccc(C)c(S(=O)(=O)Nc2ccc3cn[nH]c3c2)c1 | inactive |
| CCOc1ccc(C)cc1S(=O)(=O)NC1CCCCC1 | inactive |
| Cc1cc(C)c(S(=O)(=O)NC(C)C)c(C)c1-n1cnnn1 | inactive |
| O=S(=O)(Nc1cccc2[nH]ncc12)c1ccc(F)c2ncccc12 | inactive |
| Cc1ccc(C(=O)C2Oc3ccccc3C3CC(c4ccc(C)cc4)=NN23)cc1 (stereo not given) | inactive |
| Cc1cc(C(C)(C)C)cc(S(=O)(=O)NCCO)c1C | inactive |
| CN1C(=O)c2cccc3c(S(=O)(=O)NCCc4ccccc4)ccc1c23 | inactive |
| CCN(CC)C(=O)CN(c1cc2c(cc1OC)oc1ccccc12)S(=O)(=O)c1ccccc1 | inactive |
| COc1ccc(S(=O)(=O)NCCN2CCOCC2)c2ccccc12 | inactive |
| Cc1ccc(C)c(S(=O)(=O)Nc2ccc(-n3cnnn3)cc2)c1 | inactive |
| COc1ccc(S(=O)(=O)Nc2ccc(OC(F)F)cc2)c2cccnc12 | inactive |

Reference: PubChem BioAssay AID687041 (Broad Institute, 2013)
